In PubChem BioAssay (Tox21):
Inconclusive results are not listed. A call without a number means that no potency is given here. The source made the active and inactive calls. Unless noted, calls follow the shape of the full dose curve.

Tests used:
[1] = Nuclear factor erythroid 2-related factor 2/antioxidant responsive element (Nrf2/ARE) small molecule agonists: qHTS cell viability counter screen in human keratinocytes (AID 1919968; active = well fitted curve in the direction sought with a large enough effect in the repeat runs; an effect the other way counts as inactive or inconclusive; also: nearly all actives have a fitted effect of over 55% in size)
Summary of the method: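 Measured as CellTiter-Fluor fluorescence, this readout tracks cytotoxicity in the same wells as the ARE-luciferase screen. HaCaT reporter cells (1,500/well) received compounds after a 5 h pre-incubation and were exposed for 23 h.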

[2] = Nuclear factor erythroid 2-related factor 2/antioxidant responsive element (Nrf2/ARE) small molecule agonists: luciferase reporter gene qHTS assay in human keratinocytes (AID 1919969); also: nearly all actives have a fitted effect of over 35% in size; also: potency is read from the fitted curve at half-maximal effect
[3] = target: Gonadotropin-releasing hormone receptor (Homo sapiens) (UniProt P30968); test: Human gonadotropin-releasing hormone receptor (GnRHR) small molecule agonists, calcium flux assay in GnRHR-HEK293 cells (AID 1920063); also: nearly all actives have a fitted effect of over 35% in size
Gonadotropin-releasing hormone receptor (Homo sapiens), sequence (P30968 whole entry, looked up): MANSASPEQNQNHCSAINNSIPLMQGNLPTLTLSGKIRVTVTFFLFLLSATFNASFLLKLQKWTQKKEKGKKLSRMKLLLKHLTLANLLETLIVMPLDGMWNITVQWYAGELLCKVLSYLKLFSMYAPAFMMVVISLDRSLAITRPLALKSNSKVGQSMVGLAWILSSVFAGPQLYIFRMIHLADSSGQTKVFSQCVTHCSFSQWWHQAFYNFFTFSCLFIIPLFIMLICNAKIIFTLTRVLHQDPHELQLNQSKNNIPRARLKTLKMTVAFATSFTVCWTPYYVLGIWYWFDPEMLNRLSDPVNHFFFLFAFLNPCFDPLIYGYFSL
Summary of the method: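 Fluorescence kinetics (480 nm excitation, 540 nm emission; 3 min, 1 s steps) report calcium mobilisation in human GnRHR-HEK293 cells in agonist mode. Dye incubation: 1 h, 37 C.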

[4] = target: KiSS-1 receptor (Homo sapiens) (UniProt Q969F8); test: Human kisspeptin (KISS1R) small molecule agonists, calcium flux assay in KISS1R-HEK293 cells (AID 1920064; active = well fitted curve in the direction sought with a large enough effect in the repeat runs; an effect the other way counts as inactive or inconclusive)
KiSS-1 receptor (Homo sapiens), sequence (Q969F8 whole entry, looked up): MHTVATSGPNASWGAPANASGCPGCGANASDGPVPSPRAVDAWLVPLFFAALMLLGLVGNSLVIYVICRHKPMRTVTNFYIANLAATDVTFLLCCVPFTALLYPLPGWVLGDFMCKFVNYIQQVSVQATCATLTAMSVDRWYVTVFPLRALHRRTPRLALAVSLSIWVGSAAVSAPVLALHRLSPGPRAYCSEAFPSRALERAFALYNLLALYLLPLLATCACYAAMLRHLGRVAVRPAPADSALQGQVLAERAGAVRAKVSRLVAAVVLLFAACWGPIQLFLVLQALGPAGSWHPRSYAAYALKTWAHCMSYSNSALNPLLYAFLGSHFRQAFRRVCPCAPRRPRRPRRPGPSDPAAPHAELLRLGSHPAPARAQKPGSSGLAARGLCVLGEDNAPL
Summary of the method: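 Measures KISS1R agonism through calcium-sensitive dye fluorescence in stably transfected HEK293 cells, read for 3 min after pin-tool compound delivery; 15-point titrations in triplicate.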

[5] = G protein-coupled receptor (GPCR) small molecule agonists, calcium flux assay: HEK293 wild type cell line counter screen (AID 1920065)
Summary of the method: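 Readout: fluorescence at 480 nm excitation/540 nm emission, sampled at 1 s intervals for 3 min. Cells had been cultured 18 h, then dye-loaded 1 h at 37 C before compound or ATP addition.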

[6] = p53 small molecule agonists, cell-based qHTS assay with human liver microsomes (AID 1963577)
Summary of the method: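 Fluorescence of the beta-lactamase reporter in p53RE-bla cells, detected with LiveBLAzer substrate (2 h, room temperature, dark), served as the read-out after 16 h compound exposure at 37 C with human liver microsomes and NADPH, each 0.5 mg/mL final.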

[7] = p53 small molecule agonists, cell-based qHTS assay with rat liver microsomes (AID 1963578)
Summary of the method: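 Cells carrying a p53 response element–beta-lactamase reporter were plated and rested 5 h, then dosed with compound in DMSO plus rat liver microsomes and NADPH, each at 0.5 mg/mL final. After 16 h at 37 C, LiveBLAzer substrate was added for 2 h.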

[8] = p53 small molecule agonists, cell-based qHTS assay with human liver microsomes: qHTS cell viability counter screen (AID 1963579); also: nearly all actives have a fitted effect of over 45% in size
Summary of the method: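 Cytotoxicity counter screen: p53RE-bla, 4,000 cells/well; 5 h settle, 37 C/5% CO2; cpd + HLM 0.5 mg/mL + NADPH 0.5 mg/mL (final); 16 h, 37 C; CellTiter-Glo, 30 min RT, luminescence.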

[9] = p53 small molecule agonists, cell-based qHTS assay with rat liver microsomes: qHTS cell viability counter screen (AID 1963580); also: nearly all actives have a fitted effect of over 45% in size
Summary of the method: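 p53RE-bla HCT-116 cells were exposed 16 h at 37 C to compounds with rat liver microsomes (0.5 mg/mL) and NADPH (0.5 mg/mL). Viability was measured in the same wells as ATP content by CellTiter-Glo luminescence.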

[10] = p53 small molecule agonists, cell-based qHTS assay: qHTS cell viability counter screen (AID 1963581); also: nearly all actives have a fitted effect of over 45% in size
Summary of the method: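 In the same plates used for the p53 bla reporter, HCT-116 cells given compounds for 16 h at 37 C received CellTiter-Glo; luminescence was recorded 30 min later at room temperature.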

[11] = p53 small molecule agonists, cell-based qHTS assay (AID 1963582; active = well fitted activation curve with a large enough effect in the signal ratio in the repeat runs, not every such curve was filed as active; the % refers to the signal ratio)
Summary of the method: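 Compounds are pin-transferred in DMSO onto p53RE-bla cells and incubated 16 h at 37 C. The B/G FRET beta-lactamase substrate is then applied for 2 h at RT and fluorescence recorded.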

[12] = target: 5-hydroxytryptamine receptor 2A (Homo sapiens) (UniProt P28223); test: 5-hydroxytryptamine receptor 2A (HTR2A) small molecule antagonists, cell-based qHTS assay (AID 1963586); also: nearly all actives have a fitted effect of over 45% in size
5-hydroxytryptamine receptor 2A (Homo sapiens), sequence (P28223 whole entry, looked up): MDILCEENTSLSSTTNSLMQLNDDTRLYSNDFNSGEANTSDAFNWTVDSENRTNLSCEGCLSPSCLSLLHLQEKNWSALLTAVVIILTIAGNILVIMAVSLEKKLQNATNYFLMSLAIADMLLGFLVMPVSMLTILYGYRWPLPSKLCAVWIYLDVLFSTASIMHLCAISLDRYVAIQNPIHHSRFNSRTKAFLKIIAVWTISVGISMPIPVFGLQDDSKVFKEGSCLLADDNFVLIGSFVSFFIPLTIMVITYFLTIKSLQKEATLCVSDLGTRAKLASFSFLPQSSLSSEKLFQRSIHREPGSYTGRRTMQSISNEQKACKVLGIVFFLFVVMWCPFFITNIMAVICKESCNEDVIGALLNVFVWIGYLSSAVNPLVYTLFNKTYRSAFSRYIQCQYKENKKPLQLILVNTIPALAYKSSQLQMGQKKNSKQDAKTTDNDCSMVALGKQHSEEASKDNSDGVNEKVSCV
Summary of the method: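 Antagonist-mode intracellular calcium assay: DOI (4 nM) added after 5 min compound pre-incubation at room temperature to dye-loaded HTR2A-CHO cells. Fluorescence followed for 3 min, sampled every second.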

[13] = target: 5-hydroxytryptamine receptor 2A (Homo sapiens) (UniProt P28223); test: 5-hydroxytryptamine receptor 2A (HTR2A) small molecule agonists, cell-based qHTS assay (AID 1963587); also: nearly all actives have a fitted effect of over 30% in size
Summary of the method: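 CHO cells stably expressing human HTR2A, plated 18 h, loaded with calcium dye 1 h at 37 C. Agonist mode: compounds added and intracellular calcium fluorescence recorded kinetically for 2 min at 1 sec intervals.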

[14] = target: Muscarinic acetylcholine receptor M1 (Homo sapiens) (UniProt P11229); test: Cholinergic receptor muscarinic 1 (CHRM1) small molecule antagonists, cell-based qHTS assay (AID 1963588); also: nearly all actives have a fitted effect of over 40% in size
Muscarinic acetylcholine receptor M1 (Homo sapiens), sequence (P11229 whole entry, looked up): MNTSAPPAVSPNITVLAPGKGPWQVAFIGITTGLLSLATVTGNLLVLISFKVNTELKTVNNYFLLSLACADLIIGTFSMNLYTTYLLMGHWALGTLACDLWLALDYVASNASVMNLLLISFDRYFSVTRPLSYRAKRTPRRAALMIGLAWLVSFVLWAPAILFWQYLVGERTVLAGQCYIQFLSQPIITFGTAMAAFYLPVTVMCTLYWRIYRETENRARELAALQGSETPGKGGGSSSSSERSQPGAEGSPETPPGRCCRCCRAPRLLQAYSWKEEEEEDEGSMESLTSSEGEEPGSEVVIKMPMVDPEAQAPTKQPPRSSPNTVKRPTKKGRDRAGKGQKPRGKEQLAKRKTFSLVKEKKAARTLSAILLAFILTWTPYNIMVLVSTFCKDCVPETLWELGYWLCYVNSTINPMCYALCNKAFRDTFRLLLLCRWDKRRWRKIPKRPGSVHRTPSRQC
Summary of the method: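 CHRM1-CHO calcium-flux assay, antagonist mode. Cells were seeded 18 h, dye-loaded 1 h at 37 C and given compound for 5 min at RT, then acetylcholine was added at 50nM. FDSS fluorescence was read 3 min; 15 concentrations, three runs.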

[15] = target: Muscarinic acetylcholine receptor M1 (Homo sapiens) (UniProt P11229); test: Cholinergic receptor muscarinic 1 (CHRM1) small molecule agonists, cell-based qHTS assay (AID 1963589); also: nearly all actives have a fitted effect of over 35% in size
Summary of the method: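 Each compound was tested at 15 concentrations across three independent runs on dye-loaded CHO cells stably expressing human CHRM1, reading intracellular calcium fluorescence kinetically at 1 sec intervals.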

[16] = cAMP Responsive Elements (CRE) small molecule agonists, cell-based qHTS assay (AID 1963590)
Summary of the method: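 Cell line: CRE-bla HEK 293T; medium DMEM/10% dialyzed FBS/0.1 mM NEAA/1 mM pyruvate/25 mM HEPES; 3 h compound exposure; beta-lactamase FRET readout after 2 h substrate loading at RT.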

[17] = cAMP Responsive Elements (CRE) small molecule antagonists, cell-based qHTS assay (AID 1963591; active = well fitted inhibition curve with a large enough effect in the signal ratio in the repeat runs, not every such curve was filed as active; the % refers to the signal ratio)
Summary of the method: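 Inhibition of NKH477-driven (0.25 uM final) CRE-beta-lactamase signal in HEK293T cells, 3 h compound exposure at 37 °C, detected by FRET substrate fluorescence.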

[18] = target: Beta-2 adrenergic receptor (Homo sapiens) (UniProt P07550); test: Adrenergic beta2 receptor (ADRB2) small molecule antagonists, cell-based qHTS assay (AID 1963592); also: series mostly up to about 92 µM; nearly all actives have a fitted effect of over 50% in size
Beta-2 adrenergic receptor (Homo sapiens), sequence (P07550 whole entry, looked up): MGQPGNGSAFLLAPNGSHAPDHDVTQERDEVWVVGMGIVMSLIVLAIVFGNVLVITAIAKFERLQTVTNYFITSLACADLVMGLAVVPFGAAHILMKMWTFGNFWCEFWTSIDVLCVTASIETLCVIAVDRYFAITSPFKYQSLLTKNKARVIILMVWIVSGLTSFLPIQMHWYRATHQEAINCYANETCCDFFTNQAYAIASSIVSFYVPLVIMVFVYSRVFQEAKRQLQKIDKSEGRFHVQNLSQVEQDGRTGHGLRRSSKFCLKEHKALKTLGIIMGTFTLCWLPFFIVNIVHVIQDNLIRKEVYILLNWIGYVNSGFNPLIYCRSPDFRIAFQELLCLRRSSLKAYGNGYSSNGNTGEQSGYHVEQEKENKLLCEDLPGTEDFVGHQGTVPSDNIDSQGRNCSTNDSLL
Summary of the method: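 Cells (CHO, stable ADRB2 overexpression) incubated 18-20hr at 37C; compounds added from DMSO; agonist mix (1nM isoproterenol, 100uM IBMX, 25uM Ro-20-1724) added; 0.5hr RT; d2-cAMP and anti-cAMP-cryptate added; 1hr RT; 665/615 nm read.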

[19] = target: D(2) dopamine receptor (Homo sapiens) (UniProt P14416); test: Dopamine D2 receptor (DRD2) small molecule agonists, cell-based qHTS assay (AID 1963594); also: nearly all actives have a fitted effect of over 35% in size
D(2) dopamine receptor (Homo sapiens), sequence (P14416 whole entry, looked up): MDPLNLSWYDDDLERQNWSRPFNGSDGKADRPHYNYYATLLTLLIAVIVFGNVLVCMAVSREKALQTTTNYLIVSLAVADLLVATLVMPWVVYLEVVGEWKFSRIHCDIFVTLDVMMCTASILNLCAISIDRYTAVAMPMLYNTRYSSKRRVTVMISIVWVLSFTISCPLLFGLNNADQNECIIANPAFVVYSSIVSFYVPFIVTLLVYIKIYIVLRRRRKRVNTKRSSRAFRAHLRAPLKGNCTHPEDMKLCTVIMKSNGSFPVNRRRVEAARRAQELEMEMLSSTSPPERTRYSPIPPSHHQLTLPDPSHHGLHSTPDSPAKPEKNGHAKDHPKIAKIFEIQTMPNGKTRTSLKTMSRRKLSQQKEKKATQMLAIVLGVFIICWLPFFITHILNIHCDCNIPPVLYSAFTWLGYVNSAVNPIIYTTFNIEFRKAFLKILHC
Summary of the method: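 HEK293 cells stably expressing human DRD2, pre-treated with PDE inhibitor Ro20-1724 (0.1 mM final) and compound 10 min at room temperature, then stimulated with NKH477 (200nM […]) for 30 min. cAMP read by HTRF (665/620 nm).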

[20] = target: D(2) dopamine receptor (Homo sapiens) (UniProt P14416); test: Dopamine D2 receptor (DRD2) small molecule antagonists, cell-based qHTS assay (AID 1963595; active = well fitted inhibition curve with a large enough effect in the signal ratio in the repeat runs, with a control signal flat; the % refers to the signal ratio)
Summary of the method: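 HEK293 cells stably expressing DRD2 were preincubated with 0.1 mM Ro20-1724, then with compound for 10 min at room temperature. Cells were stimulated with 200 nM NKH477 plus 12 nM quinpirole for 30 min, and cAMP was read by HTRF.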

SMILES	Potency [1]	Potency [2]	Potency [3]	Potency [4]	Potency [5]	Potency [6]	Potency [7]	Potency [8]	Potency [9]	Potency [10]	Potency [11]	Potency [12]	Potency [13]	Potency [14]	Potency [15]	Potency [16]	Potency [17]	Potency [18]	Potency [19]	Potency [20]
CCCCNc1ccccc1	inactive	inactive	inactive	inactive	inactive	inactive	inactive	inactive	inactive	inactive	inactive	inactive	inactive	inactive	inactive	inactive	inactive	inactive	inactive	inactive
C=CCOCC(CC)(CO)COCC=C	inactive	inactive	inactive	inactive	inactive	inactive	inactive	inactive	inactive	inactive	inactive	inactive	inactive	inactive	inactive	inactive	inactive	inactive	inactive	inactive
CC(=O)c1ccccc1O	inactive	inactive	inactive	inactive	inactive	inactive	inactive	inactive	inactive	inactive	inactive	inactive	inactive	inactive	inactive	inactive	inactive	inactive	inactive	inactive
CCCCOCCOCCOCCCC	inactive	inactive	inactive	inactive	inactive	inactive	inactive	inactive	inactive	inactive	inactive	inactive	inactive	inactive	inactive	inactive	inactive	inactive	inactive	
c1ccc(CCCc2ccncc2)cc1	inactive	48.6 µM (active)	inactive	inactive	inactive	inactive	inactive	inactive	inactive	inactive	inactive	inactive	inactive	inactive	inactive	inactive	inactive	inactive	inactive	inactive
O=C(Cl)c1ccccc1[N+](=O)[O-]	inactive	inactive	inactive	inactive	inactive	inactive	inactive	inactive	inactive	inactive	inactive	inactive	inactive	inactive	inactive	inactive	inactive	inactive	inactive	inactive
ClC(c1ccccc1)(c1ccccc1)c1ccccc1	inactive	inactive	inactive	inactive	inactive	inactive	inactive	inactive	inactive	inactive	inactive	inactive	inactive	inactive	inactive	inactive	inactive	inactive	inactive	inactive
CCCCCCCCCCCCCCCCCCOCC(O)CO (configuration not stated)	inactive	inactive	inactive	inactive	inactive	inactive	inactive	inactive	inactive	inactive	inactive	inactive	inactive	inactive	inactive	inactive	inactive	inactive	inactive	
CC1OC1C1CCC2(C)OC2C1 (configuration not stated)	inactive	inactive	inactive	inactive	inactive	inactive	inactive	inactive	inactive	inactive	inactive	inactive	inactive	inactive	inactive	inactive	inactive	inactive	inactive	inactive
CCc1c(C(=O)O)c(=O)cnn1-c1ccc(Cl)cc1	inactive	inactive	inactive	inactive	inactive	inactive	inactive	inactive	inactive	inactive	inactive	inactive	inactive	inactive	inactive	inactive	inactive	inactive	inactive	
COCC(C)OC(C)=O (configuration not stated)	inactive	inactive	inactive	inactive	inactive	inactive	inactive	inactive	inactive	inactive	inactive	inactive	inactive	inactive	inactive	inactive	inactive	inactive	inactive	inactive
CCN(CC)CC(=O)Oc1ccc(NC(C)=O)cc1	inactive	inactive	inactive	inactive	inactive	inactive	inactive	inactive	inactive	inactive	inactive	inactive	inactive	inactive	inactive	inactive	inactive	inactive	inactive	inactive
O=C(O[C@@H](C(=O)O)[C@@H](OC(=O)c1ccccc1)C(=O)O)c1ccccc1	inactive	inactive	inactive	inactive	inactive	inactive	inactive	inactive	inactive	inactive	inactive	inactive	inactive	inactive	inactive	inactive	inactive	inactive	inactive	inactive
CCCO	inactive	inactive	inactive	inactive	inactive	inactive	inactive	inactive	inactive	inactive	inactive	inactive	inactive	inactive	inactive	inactive	inactive	inactive	inactive	inactive
